# rCAG binder-1: r(CAG) repeat RNA binding; inhibition, % at 3 µM; 370,000 compounds, 1.3% hits; TO-PRO-1 dye displacement fluorescence;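 active = inhibition above the plate cutoff, the mean of all test compounds on that plate plus 3 SD, cut at about 35% in these data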;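 note: 0% = DMSO alone and 100% = 100 µM mitoxantrone as full dye displacement; higher means more dye released from RNA so lower well fluorescence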
# EBNA-1 inh: blocks EBNA-1 binding to DNA; EBNA-1 DNA binding, fluorescence polarization; inhibition, % at 14.8 µM; 300,000 compounds, 0.34% hits; AID 1950; in the data active = inhibition above about 28%
# PAFAH2 FP inh: inhibitors of human PAFAH2 | Q99487 | inhibition, % at 3.39 µM | recombinant PAFAH2, FP-rhodamine activity probe, fluorescence polarization | 340,000 compounds, 0.99% hits | AID 492956;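 active = inhibition above the mean over all tested compounds plus 3 SD, cut at about 30% in these data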;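 note: inhibitors block probe labeling of enzyme so polarization drops; 0% = enzyme with DMSO and 100% = wells lacking PAFAH2 protein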
# PAFAH1B2 inh: inhibitors of human PAFAH1B2; recombinant PAFAH1B2, FP-rhodamine activity probe, fluorescence polarization; inhibition, % at 3.39 µM; 340,000 compounds, 1.2% hits; AID 492953;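 active = inhibition above the mean of all tested compounds plus 3 SD, cut at about 24% in these data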;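 note: 0% = enzyme with DMSO and 100% = wells lacking PAFAH1B2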
# Target sequence (P68402 whole entry, looked up): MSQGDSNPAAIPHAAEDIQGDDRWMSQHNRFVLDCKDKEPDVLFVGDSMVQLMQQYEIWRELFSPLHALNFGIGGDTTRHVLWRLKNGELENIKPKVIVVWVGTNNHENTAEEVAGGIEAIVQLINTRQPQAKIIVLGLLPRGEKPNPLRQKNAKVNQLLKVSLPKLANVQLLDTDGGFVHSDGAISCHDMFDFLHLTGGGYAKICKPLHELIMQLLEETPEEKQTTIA
# PAFAH1B3 FP inh: PAFAH1B3 (human) inhibition; inhibition, % at 3.39 µM; recombinant PAFAH1B3, FP-rhodamine probe, fluorescence polarization; 340,000 compounds, 0.28% hits; AID 492972;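 active = inhibition above the screen-wide average of all tested compounds plus 3 SD, cut at about 25% in these data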;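 note: 0% = enzyme with DMSO only and 100% = wells lacking PAFAH1B3 protein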
# ZTA DNA inh: ZTA (EBV) inhibition in EBNA-1 counter-screen; inhibition, % at 11 µM; 320,000 compounds, 0.15% hits; ZTA-DNA binding, fluorescence polarization; in the data active = inhibition above about 33%
# Target sequence (P03206 whole entry, looked up): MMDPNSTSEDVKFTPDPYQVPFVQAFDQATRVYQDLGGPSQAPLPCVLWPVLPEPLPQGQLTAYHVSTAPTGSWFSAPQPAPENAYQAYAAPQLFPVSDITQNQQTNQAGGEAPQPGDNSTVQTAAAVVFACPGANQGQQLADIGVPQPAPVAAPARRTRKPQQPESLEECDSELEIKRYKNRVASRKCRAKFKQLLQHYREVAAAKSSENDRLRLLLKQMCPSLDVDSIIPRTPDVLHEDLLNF
# rCAG bind conf: r(CAG) RNA repeat binding, confirmation; TO-PRO-1 dye displacement fluorescence; shares compounds with rCAG binder-1; inhibition, % at 3 µM; 4,300 compounds, 70% hits;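 active = inhibition above a per-plate cutoff, the mean inhibition of sample wells plus 3 SD, cut at about 35% in these data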;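 note: loss of TO-PRO-1 fluorescence as compound displaces dye from 1x1 AA loop RNA; 0% = DMSO only wells and 100% = 100 µM mitoxantrone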
# DNA CAG counter: counter-screen for rCAG RNA binders: DNA CAG dye complex inhibitors | inhibition, % at 3 µM | 4,300 compounds, 94% hits | AID 652068 | d(CAG) DNA oligo TO-PRO-1 dye displacement, fluorescence | shares compounds with rCAG binder-1;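 active = inhibition above its plate's cutoff, the mean test-well inhibition plus 3 SD, cut at about 4.8% in these data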;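 note: 0% = DNA dye mix with DMSO and 100% = 100 µM mitoxantrone; hits displace the dye from DNA and so lower well fluorescence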
# dCAG dye DR: disrupts DNA CAG TO-PRO-1 complex in dose response; shares compounds with rCAG binder-1; DNA CAG/GTC duplex TO-PRO-1 dye displacement fluorescence; IC50, µM; 250 compounds, 20% hits; AID 686960; in the data active = IC50 below about 10 µM
# dCAG DNA bind: inhibits DNA CAG/GTC TO-PRO-1 complex, rCAG binder counter-screen; d(CAG) DNA duplex TO-PRO-1 dye displacement, fluorescence; AID 720649; shares compounds with rCAG binder-1; 30 compounds, 80% hits; IC50, µM
# rCAG binder-2: molecules binding r(CAG) RNA repeats, late stage dose response. 30 compounds, 100% hits. IC50, µM. r(CAG) RNA TO-PRO-1 dye displacement, fluorescence. shares compounds with rCAG binder-1
# * marks the source's active call; other numbers are inactive results; i = inactive; nt = not tested or not shown. Hits are enriched below; roughly 2.9% of the tested compounds scored in any of these assays. Unless noted, the rule behind the calls is not given here.
SMILES,rCAG binder-1,EBNA-1 inh,PAFAH2 FP inh,PAFAH1B2 inh,PAFAH1B3 FP inh,ZTA DNA inh,rCAG bind conf,DNA CAG counter,others
O=C(Cc1c(C(=O)O)[nH]c2ccc(Cl)cc12)Nc1ccc2c(c1)OCCO2,50*,9,20,9,5,-10,42*,8.4*,
CN(N=Cc1ccc(N(C)C)cc1)C(=O)c1ccccc1N,0,nt,nt,nt,nt,nt,nt,nt,
Cc1cc(Cl)ccc1Oc1ccccc1C(=O)CC#N,38*,-6,7,6,10,-6,23,7.6*,
COc1cccc(CNC(=O)[C@H]2CCCN2C(=O)[C@H]2CCCN2C(=O)N2CCOCC2)c1,3,nt,nt,nt,nt,nt,nt,nt,
O=C(Cc1ccccc1)NCCc1ccc(Cl)cc1Cl,nt,-6,3,4,6,9,nt,nt,
CC(C)(C)c1ccc(-c2nnc(SCC(=O)Nc3ccc(S(=O)(=O)Nc4nccs4)cc3)n2Cc2ccco2)cc1,51*,nt,nt,nt,nt,nt,47*,20*,
O=C(O)c1ccccc1NS(=O)(=O)c1ccc2ccccc2c1,39*,-5,1,14,-5,-7,28,6.1*,
O=C(NC(=S)Nc1ccccc1[N+](=O)[O-])c1ccco1,2,3,1,7,4,13,nt,nt,
O=C(N/N=C/c1cc(Br)c(O)c(Br)c1)c1cc2c(ccc3ccccc32)o1,96*,nt,29,49*,43*,nt,78*,46*,
CSc1nnc(-c2ccccc2N=Cc2c(C)[nH]n(-c3ccc4ccccc4c3)c2=O)c(=O)[nH]1,68*,-1,23,11,8,-2,71*,32*,dCAG dye DR=9.2*
COc1ccccc1NC(=O)N1CCc2[nH]c3ccc(Cl)cc3c2C1,0,-4,6,-3,2,-1,nt,nt,
COc1ccc(OC)c(/C=C/C(=O)OCC(=O)Nc2nnc(-c3ccccc3)o2)c1,45*,nt,-8,4,10,6,41*,15*,
COc1ccc(NS(=O)(=O)c2cccc(C(=O)NN=Cc3ccc(OC)cc3OC)c2)cc1,9,nt,-10,6,15,nt,nt,nt,
COc1ccc(Br)cc1C1CC(=O)N2CN(Cc3ccccc3)CSC2=C1C#N (stereo not drawn),38*,2,17,5,10,8,30,13*,
Cc1onc(-c2c(F)cccc2Cl)c1C(=O)Nc1cc(S(=O)(=O)N2CCCCC2)ccc1O,52*,nt,20,0,11,nt,36*,12*,
O=C(c1cc(C(=O)N2CCOCC2)c2nc3ccccc3n2c1)c1cc(Cl)cc(Cl)c1O,46*,4,0,4,5,12,44*,12*,
C[C@H]1CN(c2ccc(N3CCNC[C@@H]3C)cc2C#N)CCN1Cc1ccccc1,5,nt,nt,nt,nt,nt,nt,nt,
COC(=O)[C@]12C[C@H](CC(=O)NCc3ccc(C)o3)C(=O)N(Cc3ccc(Cl)cc3Cl)C1=C[C@H](C(C)(C)C)O[C@@H]2C,1,nt,nt,nt,nt,nt,nt,nt,
Cc1cccc(OC(C)CCN2CCC(C(O)(c3ccccc3)c3ccccc3)CC2)c1 (stereo not drawn),2,nt,nt,nt,nt,nt,nt,nt,
O=C(Nc1cccc(S(=O)(=O)Nc2ccccc2Cl)c1)c1ccc(N2CCCC2)c([N+](=O)[O-])c1,61*,-10,-49,-10,-19,-7,44*,21*,
O=C1NC(=S)S/C1=C/c1ccc(OC(=O)c2ccco2)cc1,33,-5,-3,0,5,14,nt,nt,
CSc1ccc(C2=C/C(=C3/SC(=S)NC3=O)c3ccccc3O2)cc1,2,nt,0,-1,0,nt,nt,nt,
Cc1ccc(NC(=O)Nc2nnc(-c3ccncc3)s2)cc1C,60*,-8,-5,4,18,-2,49*,17*,
COc1ccc(-c2cc(C(=O)NN=Cc3cccn3C)[nH]n2)cc1,14,nt,nt,nt,nt,nt,nt,nt,
CCOC(=O)N1CCN(C(=O)C[C@H]2C[C@@]3(C(=O)OC)C(=C[C@H](C4CCCC4)O[C@@H]3C)N(Cc3ccco3)C2=O)CC1,1,nt,nt,nt,nt,nt,nt,nt,
SMILES,rCAG binder-1,EBNA-1 inh,PAFAH2 FP inh,PAFAH1B2 inh,PAFAH1B3 FP inh,ZTA DNA inh,rCAG bind conf,DNA CAG counter,others
CC(C)CC1OC(C)Cc2[nH][nH]c(=O)c21 (stereo not drawn),0,nt,nt,nt,nt,nt,nt,nt,
Cc1cccc(NC2=Nc3ccccc3N3C2=Nc2c(c(C)nn2-c2ccccc2)C3c2ccc(O)c(O)c2)c1 (stereo not drawn),57*,26,-37,-13,-15,11,48*,34*,
N#Cc1ccc(C2=NC(C(F)(F)F)(C(F)(F)F)c3c(n(Cc4ccco4)c(=O)[nH]c3=O)N2)cc1,36*,15,-4,8,6,11,37*,7.1*,dCAG dye DR=>30;dCAG DNA bind=i;rCAG binder-2=3.6*
CCn1c(Cc2cccs2)nnc1SCC(=O)c1ccc(Cl)cc1,3,nt,nt,nt,nt,nt,nt,nt,
C=CCN1C(=O)[C@@H](CC(=O)N2CCN(C(=O)c3ccco3)CC2)[C@]2(C(=O)OCC)CCCCC/C=C/12,3,nt,nt,nt,nt,nt,nt,nt,
COc1cc(C(=O)Nc2c(C(=O)O)[nH]c3ccc(C)cc23)cc(OC)c1OC,54*,nt,7,22,-2,nt,27,5.3*,
COc1ccc(-c2nn(-c3ccccc3)cc2/C=N/Nc2cccc(C(=O)O)c2)cc1,37*,nt,9,-5,-5,nt,48*,20*,
CCOc1ccc(C(=O)Nc2nnc(S(=O)(=O)N(C)Cc3ccco3)s2)cc1,36*,-12,-14,1,8,-4,37*,11*,
CC(C)(C)c1ccc(OCC(=O)NNC(=S)NC(=O)c2ccccc2[N+](=O)[O-])c(Br)c1,78*,-17,12,39*,6,-8,85*,55*,
CCCCNC(=O)c1nc(C2CCN(S(=O)(=O)c3csc(C(=O)O)c3)CC2)oc1-c1ccccc1,44*,nt,nt,nt,nt,nt,39*,11*,dCAG dye DR=>30
